# The full list was thinned out, with the strongest signals kept by preference.
# Key:
# Test in all cases: glycan array binding signal (z-score within array); higher = stronger binding
# Conditions in all cases: glycan notation: IUPAC condensed, linker removed
# Fuc(a1-2)Gal(b1-4)Glc6S = target: Fuc(a1-2)Gal(b1-4)Glc6S
# Outline: (§1)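 Glycan array data came from 3228 arrays in the Consortium for Functional Glycomics database, and only arrays with an available protein sequence were kept. Glycan names were put into IUPAC-condensed notation, and columns mapping to the same glycan were averaged. The binding signal is a within-array Z-score, averaged across arrays of one protein sequence run at different concentrations or buffers and across linkers. A negative Z-score can be read as non-binding.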
# [1] = target: Fuc(a1-2)[GalNAc(a1-3)]Gal(b1-4)[Fuc(a1-3)]GlcNAc
# Outline: as §1
# [2] = target: Fuc(a1-2)[GalNAc(a1-4)]Gal(b1-4)GlcNAc
# Outline: as §1
# [3] = target: Fuc(a1-2)[GalNAc(b1-3)]Gal
# Outline: as §1
# Gal(a1-3)Gal = target: Gal(a1-3)Gal
# Outline: as §1
# Gal(a1-3)Gal(b1-4)Glc = target: Gal(a1-3)Gal(b1-4)Glc
# Outline: as §1
# Gal(a1-4)Gal(b1-4)GlcNAc = target: Gal(a1-4)Gal(b1-4)GlcNAc
# Outline: as §1
# [4] = target: Gal(b1-3)[Fuc(a1-4)]GlcNAc(b1-3)Gal(b1-4)GlcNAc
# Outline: as §1
# [5] = target: Gal(b1-3)[Fuc(a1-4)]GlcNAc(b1-3)Gal(b1-4)[Fuc(a1-3)]GlcNAc
# Outline: as §1
# [6] = target: Gal(b1-4)GlcNAc(a1-6)Gal(b1-4)GlcNAc
# Outline: as §1
# [7] = target: Gal(b1-4)GlcNAc(b1-3)Gal(b1-4)[Fuc(a1-3)]GlcNAc(b1-3)Gal(b1-4)[Fuc(a1-3)]GlcNAc
# Outline: as §1
# [8] = target: Gal(b1-4)GlcNAc(b1-3)GalNAc
# Outline: as §1
# [9] = target: Gal(b1-4)GlcNAc(b1-3)[Gal(b1-4)GlcNAc(b1-6)]Gal(b1-4)GlcNAc
# Outline: as §1
# [10] = target: Gal(b1-4)GlcNAc(b1-6)Gal(b1-4)GlcNAc
# Outline: as §1
# GalNAc(a1-3)Gal = target: GalNAc(a1-3)Gal
# Outline: as §1
# GalNAc(b1-3)Gal = target: GalNAc(b1-3)Gal
# Outline: as §1
# [11] = target: GalNAc(b1-3)Gal(a1-4)Gal(b1-4)GlcNAc
# Outline: as §1
# GalNAc(b1-3)GalNAc = target: GalNAc(b1-3)GalNAc
# Outline: as §1
# [12] = target: GlcNAc(b1-3)Gal(b1-4)GlcNAc
# Outline: as §1
# [13] = target: Man(a1-2)Man(a1-2)Man(a1-6)[Man(a1-3)]Man
# Outline: as §1
# Man(a1-2)Man(a1-3)Man = target: Man(a1-2)Man(a1-3)Man
# Outline: as §1
# [14] = target: Man(a1-2)Man(a1-3)[Man(a1-6)]Man(a1-6)[Man(a1-2)Man(a1-3)]Man(b1-4)GlcNAc(b1-4)GlcNAc
# Outline: as §1
# [15] = target: Neu5Ac(a2-3)Gal(b1-3)[Fuc(a1-4)]GlcNAc
# Outline: as §1
# [16] = target: Neu5Ac(a2-3)Gal6S(b1-4)GlcNAc
# Outline: as §1
# [17] = target: Neu5Ac(a2-3)GalNAc(b1-4)GlcNAc
# Outline: as §1
# [18] = target: Neu5Ac(a2-6)Gal(b1-4)GlcNAc6S
# Outline: as §1
# [19] = target: Neu5Ac(a2-8)Neu5Ac(a2-8)Neu5Ac(a2-8)Neu5Ac(a2-3)[GalNAc(b1-4)]Gal(b1-4)Glc
# Outline: as §1
binder,measurement,setting,value
CBM32-5 (Clostridium perfringens) (protein) MGSSHHHHHHSSGLVPRGSHMASALPQGNMKATATSEHPDVGNEGLAKFAIDGKENTIWHTKYNPVEELPQSITLELGGSYEINKFTYLPRSGAKNGNITKYELHVSEDGNNFRKISEGNWDDSGSLKTLKFNSTKATHVKLVALEGVGGFASAAELNVFA,glycan array binding signal (z-score),Fuc(a1-2)Gal(b1-4)Glc6S,-0.037
same,glycan array binding signal (z-score),[1],-0.639
same,glycan array binding signal (z-score),[2],9.74
same,glycan array binding signal (z-score),[3],6.11
same,glycan array binding signal (z-score),Gal(a1-3)Gal,-0.718
same,glycan array binding signal (z-score),Gal(a1-3)Gal(b1-4)Glc,2.12
same,glycan array binding signal (z-score),Gal(a1-4)Gal(b1-4)GlcNAc,0.124
same,glycan array binding signal (z-score),[4],-0.65
same,glycan array binding signal (z-score),[5],-0.543
same,glycan array binding signal (z-score),[6],0.343
same,glycan array binding signal (z-score),[7],-0.59
same,glycan array binding signal (z-score),[8],0.285
same,glycan array binding signal (z-score),[9],3.1
same,glycan array binding signal (z-score),[10],0.749
same,glycan array binding signal (z-score),GalNAc(a1-3)Gal,2.91
same,glycan array binding signal (z-score),GalNAc(b1-3)Gal,4.11
same,glycan array binding signal (z-score),[11],1.22
same,glycan array binding signal (z-score),GalNAc(b1-3)GalNAc,0.845
same,glycan array binding signal (z-score),[12],-0.249
same,glycan array binding signal (z-score),[13],-0.584
same,glycan array binding signal (z-score),Man(a1-2)Man(a1-3)Man,-0.091
same,glycan array binding signal (z-score),[14],-0.536
same,glycan array binding signal (z-score),[15],-0.236
same,glycan array binding signal (z-score),[16],-0.395
same,glycan array binding signal (z-score),[17],-0.526
same,glycan array binding signal (z-score),[18],-0.183
same,glycan array binding signal (z-score),[19],-0.621
